This is part of a sample that, as a whole, favours compounds with a hit. Of some 79,000 tested, about 15% had one in any assay. Rule as the data show it: active = growth inhibition above about 70%; inactive = the rest.
Tests used:
[1] = NCI Yeast Anticancer Drug Screen. Data for the rad50 strain (AID 155);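 also: 0% = growth of vehicle-only cultures of the same strain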; conditions: S. cerevisiae rad50 strain growth inhibition; at 50.0 µM; stronger effect = higher value
Outline: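 Inhibition values express reduced yeast growth in compound-treated cultures relative to vehicle-treated controls.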

[2] = NCI Yeast Anticancer Drug Screen. Data for the mec2-1 strain (AID 157); conditions: S. cerevisiae mec2-1 strain, at 50.0 µM, stronger effect = higher value
Outline: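 Using mec2-1 yeast: add compound, measure growth, express inhibition versus vehicle-treated cultures.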

[3] = NCI Yeast Anticancer Drug Screen. Data for the sgs1 mgt1 strain (AID 161);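 also: 0% = growth of cultures given vehicle only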; conditions: S. cerevisiae sgs1 mgt1 strain, at 50.0 µM, stronger effect = higher value
Outline: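 Growth of a repair-deficient yeast mutant was monitored after compound treatment and expressed as inhibition relative to vehicle-treated cultures.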

[4] = NCI Yeast Anticancer Drug Screen. Data for the cln2 rad14 strain (AID 165);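 also: 0% = growth equal to vehicle treated cultures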; conditions: S. cerevisiae cln2 rad14 strain, at 50.0 µM, stronger effect = higher value
Outline: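 Yeast strain cln2 rad14, bearing defects in cell cycle control and DNA repair, serves as the test system; values reflect growth inhibition compared with vehicle.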

[5] = NCI Yeast Anticancer Drug Screen. Data for the bub3 strain (AID 167); conditions: S. cerevisiae bub3 mutant strain, at 50.0 µM, stronger effect = higher value
Outline: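 Steps: expose the mutant yeast strain to compound; grow alongside vehicle-treated cultures; measure growth; express inhibition against the vehicle cultures.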

[6] = NCI Yeast Anticancer Drug Screen. Data for the mlh1 rad18 strain (AID 175); conditions: S. cerevisiae mlh1 rad18 strain growth inhibition; at 50.0 µM; stronger effect = higher value
Outline: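 Steps: expose repair-defective yeast to compound; measure growth; express inhibition against vehicle-treated controls.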

Measured: growth inhibition

CC(C)c1cccc(C(C)C)c1NC(=O)Nc1cccc(C(F)(F)F)c1
inactive: [1] -5.4% | [2] -11.1% | [3] 1.45% | [4] 8.3% | [5] 10.2% | [6] 3.85%

Cn1c(=O)c2[nH]c(CSc3ccccc3)nc2n(C)c1=O
inactive: [1] 9% | [2] -5.15% | [3] 6.2% | [4] -2.1% | [5] 21.8% | [6] -14.8%

CCOC(=O)C(=CNC(=S)Nc1cc(C)ccc1C)C(=O)OCC
inactive: [1] -12.8% | [2] -38.5% | [3] -14.1% | [4] -19.1% | [5] -16.7% | [6] -1.85%

CCCCSCC(NC(=O)/C=C/c1c(C)[nH]c(=O)[nH]c1=O)C(=O)OC (stereo unspecified)
inactive: [1] 16.1% | [2] 20.2% | [3] 31.2% | [4] 22.4% | [5] 7.7% | [6] 28.6%

CC1(C)C(CC(=O)O)CCCC1CC(=O)O (stereo unspecified)
inactive: [1] 12.2% | [2] 0.95% | [3] 4.15% | [4] 2.15% | [5] -11.4% | [6] 49.2%

CCCCCCCCCCCCCCCCOCC(COP(=O)(O)OCC1OC(n2cc(CC)c(=O)[nH]c2=O)CC1O)OC(=O)CCCCCCCCCCCCCCC (stereo unspecified)
inactive: [1] -0.45% | [2] -5.55% | [3] 5.25% | [4] 3.15% | [5] -15.1% | [6] -65%

Cn1c(=O)c(Br)cc2ccccc21
inactive: [1] 10.2% | [2] 13.9% | [3] 21.3% | [4] 8.45% | [5] 9.1% | [6] 33.5%

COCC/C=C/CCl
inactive: [1] -8.75% | [2] -22.6% | [3] -8.35% | [4] -8.95% | [5] -7.65% | [6] 5.1%

C/C(=C/c1ccccc1)C(F)F
inactive: [1] 3.9% | [2] -5.7% | [3] -13% | [4] -7.45% | [5] -11.6% | [6] 8.75%

O=[N+]([O-])c1cc(F)c(F)cc1F
inactive: [1] -26.9% | [2] 4.15% | [3] -21.1% | [4] -32.2% | [5] -14.6% | [6] 26.9%

CCOC(=O)c1nc[nH]c1C(=O)OCC
inactive: [1] 17.5% | [2] -7.25% | [3] -6.1% | [4] 11% | [5] -1.35% | [6] 12%

CC(C)=CC1C(COC(=O)c2ccccc2Cl)C1(C)C (stereo unspecified)
inactive: [1] 1% | [2] -8.3% | [3] -2.9% | [4] -27.9% | [5] -12.4% | [6] 18.8%

CC(C)NC1(N(C)C)N=C(N(C)C)N=C(N(C)C)O1 (stereo unspecified)
inactive: [1] -3.65% | [2] -2.7% | [3] 2.75% | [4] 27% | [5] 9.5% | [6] -1.25%

N#CCCc1nc(N)nc(N)n1
inactive: [1] -19.7% | [2] -3.7% | [3] -26.9% | [4] -60.3% | [5] -17.7% | [6] 5.85%

CC(C)NC(=O)Oc1ccccc1C(=O)OCc1ccccc1
inactive: [1] -0.45% | [2] 14.1% | [3] 28.9% | [4] -15.1% | [5] 13.4% | [6] 21.2%

O=C([O-])c1ccc2c(c1)-c1nc-2nc2[n-]c(nc3nc(nc4[n-]c(n1)c1ccc(C(=O)[O-])cc41)-c1cc(C(=O)[O-])ccc1-3)c1ccc(C(=O)[O-])cc21.[Fe+2]
inactive: [1] -1.2% | [2] -0.5% | [3] -13.6% | [4] 3.65% | [5] 7.5% | [6] -1.75%

O=C(O)Cc1c(-c2ccc([N+](=O)[O-])cc2)c(=O)oc2cc(O)ccc12
inactive: [1] 28.4% | [2] 4.15% | [3] 9% | [4] 20.1% | [5] 41% | [6] 11.7%

COCOc1c(OC)c(C2(O)C(=O)N(C)c3ccccc32)c(OCOC)c(OC)c1C1(O)C(=O)N(C)c2ccccc21 (stereo unspecified)
inactive: [1] 0.9% | [2] 13.8% | [3] -14.9% | [4] -3.9% | [5] 0% | [6] 15.4%

Cc1ccc(C(C)C)cc1O
inactive: [1] 17.6% | [2] 9.5% | [3] 19.1% | [4] 27% | [5] 13.7% | [6] 32.4%

COc1ccc(OC)c(NC(=O)Oc2cc(C)c(Cl)c(C)c2)c1
inactive: [1] 5.85% | [2] -1.85% | [3] 7.1% | [4] 8.25% | [5] 9.1% | [6] 6.35%

Cc1cc(Cl)ccc1NC(N)=O
inactive: [1] -5.95% | [2] -20.3% | [3] 5.15% | [4] 22.4% | [5] -3.7% | [6] -1.85%
